# Sm TGR inh: qHTS Assay for the Inhibitors of Schistosoma Mansoni Peroxiredoxins | purified TGR, DTNB reduction, TNB absorbance 405 nm | Potency, µM (top dose mostly 114 µM), most hits filed as inhibitors | actives 3% (n = 360,000) | AID 485364, 2010; active means well fitted inhibition curve with a large enough effect; inconclusive means small, poorly fitted or top-dose-only effect; inactive means no such curve, though single readings can be large or run the other way; further: nearly all actives have a fitted effect of over 60% in size
#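 First, TGR (20 nM dispensed) and NADPH were mixed with compound. Second, a 15 min room-temperature incubation followed. Third, further NADPH and then DTNB were added to start the reaction. Finally, TNB absorbance was monitored kinetically.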
# FMDV inh: High Throughput Screening for Foot and Mouth Disease Virus Antivirals | FMDV antiviral cell-based qHTS | Potency, µM (series often up to 57.9 µM), most hits filed as inhibitors | actives 1.2% (n = 410,000) | AID 1159524, 2015; calls by dose curve; tested in HEK293T cells; further: read-out not given here; nearly all actives have a fitted effect of over 45% in size
# Shiga toxin inh: A qHTS for Small Molecule Inhibitors of Shiga Toxin; actives 9.2% (n = 290,000); inhibition, % at 38.7 µM; AID 2315, 2010; Vero cells, Shiga toxin protein synthesis inhibition reporter; in the data active means inhibition mostly above about 28%, no sharp cut-off; inactive means mostly below about 43%
# CHX counter: Cycloheximide Counterscreen for Small Molecule Inhibitors of Shiga Toxin | cell reporter, cycloheximide protein synthesis inhibition counterscreen | max response, % | actives 12% (n = 300,000) | AID 2314, 2010; in the data active means max response mostly above about 13%, no sharp cut-off; inactive means mostly below about 14%; further: read at 38.3 µM for the half of the compounds with a filed dose
# Hits are given with their value; i = inactive; ? = inconclusive; nt = no result given; + = active, no number. Shown are actives, neighbours in structure and some others; about 12% of the full set was active somewhere.
SMILES,Sm TGR inh,FMDV inh,Shiga toxin inh,CHX counter
O=C1CC(=O)N(CCNc2ncc(C(F)(F)F)cc2Cl)C(=O)N1,i,i,i,i
O=C(Nc1cc(Cl)ccc1-n1cncn1)c1ccco1,nt,i,nt,nt
O=C(N/N=C/c1ccoc1)c1ccc(Cl)cc1,44.7µM,i,i,i
COc1ccc(CNC(=O)C2CCN(Cc3nc(-c4ccc(Cl)cc4)oc3C)CC2)cc1,i,i,nt,nt
O=C(/C=C/c1ccccc1[N+](=O)[O-])c1ccc(F)cc1,nt,i,i,i
COc1ccc(C(=O)Nc2cccc(C(=O)N/N=C/c3ccc(OC)cc3OC)c2)cc1,i,i,i,39.4
CCCOc1ccc(CN(C)c2ncnc(N)n2)cc1,i,i,i,i
CCCCCCC(=O)N(O)C1CC(=O)N(c2ccc(Br)cc2)C1=O (stereo not given),0.708µM,i,i,i
CCCc1ccc2oc(C(=O)N3CCN(c4cnccn4)CC3)c(C)c2c1,i,i,i,12.4
CC(C)C(NS(=O)(=O)c1ccc2c(c1)oc(=O)n2C)C(=O)N1CCN(c2cccc(Cl)c2)CC1 (stereo not given),i,i,nt,nt
O=C(C1CCCN(S(=O)(=O)c2cccc3nsnc23)C1)N1CCN(c2ccccc2)CC1 (stereo not given),i,?,nt,nt
CC(C)Oc1ccc(C(=O)Nc2c(C(=O)Nc3cccc(F)c3)oc3ccccc23)cc1,i,i,nt,nt
O=C(NC1CC(=O)N(c2ccccc2)C1)c1ccc(S(=O)(=O)N2CCCCC2)cc1 (stereo not given),i,i,nt,nt
COc1cc2c(cc1NC(=O)C(C)Sc1nc3ccccc3n1C)oc1ccccc12 (stereo not given),i,i,i,i
Cc1ccc(-n2c(SCC(N)=O)nc3c(oc4ccccc43)c2=O)cc1C,i,?,nt,nt
COC(=O)c1ccn(-c2nc(-c3ccc(Cl)cc3)cc(C(F)(F)F)n2)n1,i,?,nt,nt
CC(C)(C)c1csc(NC(=O)C2=COCCO2)n1,i,i,nt,nt
Cc1cccc(-c2cc(NC(=O)COc3ccccc3F)n(-c3ccccc3)n2)c1,i,i,nt,nt
Cc1ccc(Cl)cc1-n1ncc2c(NCCC3=CCCCC3)ncnc21,i,i,nt,nt
Cc1cc(C)nc(N/N=C/C2=C(N3CCOCC3)C(=C/c3ccccc3)/CC2)n1,?,28.2µM,i,i
CCCCn1c(SCC(=O)c2ccccc2)nc2c(sc3ccccc32)c1=O,i,i,nt,nt
CCc1ccc(NS(=O)(=O)c2ccc3[nH]cc(C(=O)NCCCOC(C)C)c(=O)c3c2)cc1,i,i,nt,nt
Cc1c(C(=O)Nc2nonc2-c2ccc(F)cc2)oc2ccc(F)cc12,i,?,i,i
Cc1ccc(NC(=O)CSc2nnnn2C)cc1S(=O)(=O)N(C)C,i,i,i,16.7
CCN(CC)CCCNc1oc(/C=C/c2ccc(OC)c(OC)c2)nc1C#N,i,i,nt,nt
SMILES,Sm TGR inh,FMDV inh,Shiga toxin inh,CHX counter
Cc1ccc(Nc2nc(C(=O)N3CCC(C(=O)N4CCN(C)CC4)CC3)cs2)cc1,i,i,i,19
COc1cccc(NC(=O)c2oc3ccccc3c2NC(C)=O)c1,i,i,47.1,36.8
Cc1ccc(OCCSc2nnc(-c3cccs3)o2)cc1,i,i,nt,nt
CCOc1ccc(Nc2oc(-c3ccco3)nc2C#N)cc1,i,i,i,33
O=C(CCS(=O)(=O)Cc1ccccc1)Nc1ncc([N+](=O)[O-])s1,i,i,58,39
CCCCCOC(=O)c1ccc(NC(=O)c2ccco2)cc1,i,?,68,36
Nc1nc2c(s1)CCc1ccccc1-2,i,i,38,21
COc1ccc(CNC(=O)c2ccc(-c3nc(CSc4ccccc4)c(C)o3)cc2)cc1OC,i,i,nt,nt
COc1ccccc1N1C(=O)NC(=O)/C(=C/c2ccc3c4c(cccc24)CC3)C1=O,31.6µM,?,i,17.5
CCOC(=O)C1CCN(C(=O)c2cc3cc4cc(OC)ccc4nc3o2)CC1,i,i,i,32
CC(=O)N1CCCc2cc(S(=O)(=O)N3CCCC(C(=O)N4CCN(c5ccccc5)CC4)C3)ccc21 (stereo not given),i,18µM,i,i
COc1ccccc1C(=O)Nc1nc2cc3c(cc2s1)OCCO3,i,i,61,34
CC(NC(=O)/C=C/c1ccccc1)c1ccccc1 (stereo not given),i,i,i,i
COc1ccc(-c2cnnc(N/N=C/c3ccc(O)c(OC)c3)n2)cc1,i,i,i,20
Cc1cccc(C(=O)Oc2ccc(/C=N/NC(=O)c3ccccc3O)cc2)c1,i,?,+,38
CC(=O)Nc1cccc(NC(=O)Nc2cccc3ccccc23)c1,i,i,i,i
CC(C)c1ccc(NC2CCCN(C(=O)c3ccoc3)C2)cc1 (stereo not given),i,i,32,i
O=C(NCC1CCCO1)c1ccc(-c2cccc(C(F)(F)F)c2)o1 (stereo not given),i,i,i,i
CCOC(=O)CCCCC(=O)c1[nH]c(=O)[nH]c1C[n+]1ccc(C)cc1,35µM,i,i,i
COc1ccc(C(=O)NN/C(=N/S(=O)(=O)c2ccc(C)cc2)c2ccccc2)cc1,i,i,58.8,51.5
COc1ccccc1C1CCN(c2ccc([N+](=O)[O-])c(OC)c2)CC1,i,i,64,35
Cc1ccc(CCNC(=O)CCn2nc(-c3ccc(Cl)cc3)ccc2=O)cc1,i,i,nt,nt
CCC(C)NC(=O)C1CCN(C(=O)c2cc3sccc3n2Cc2ccc(Cl)cc2)CC1 (stereo not given),i,14.1µM,nt,nt
O=C(CSc1nnc(COc2ccccc2)n1-c1ccccc1)c1cccs1,i,i,i,34
CC(Oc1ccccc1)C(=O)OCc1cc(=O)n2nc(C(C)C)sc2n1 (stereo not given),i,i,nt,nt
Cc1ccc(S(=O)(=O)c2cn(C)c3cc(N4CCCCCC4)c(F)cc3c2=O)cc1,i,i,nt,nt
COc1ccc(OC)c(/C(C)=N/Nc2ccc(C(=O)O)cc2)c1,i,i,55,38
O=C(c1ccccc1)c1ccc(N2CCNCC2)cc1,?,nt,+,34.0

# High-throughput results (PubChem)
